Here are results for 22 molecules from PubChem BioAssay (Tox21).

Inconclusive results are not listed. A number with no mark means an inactive call. Activity calls are given as the source filed them. Calls come from the whole dose curve; as a rule, active = well fitted curve in the direction sought with a large enough effect in the repeat runs; inconclusive = weak or mixed curves; inactive = no such curve, though single readings can be large; an effect the other way counts as inactive or inconclusive. Positions of bridges follow the written chain, without caps; N, C: chain ends. Non-standard residues stand in square brackets, D forms with d. Residues, ends and D or L forms follow the SMILES beside them. hArg = N=C(N)NCCCC[C@H](N)C(=O)O; Mpa = O=C(O)CCS

Assay [1] has as its target Nuclear receptor subfamily 1 group I member 2 (Homo sapiens) (UniProt O75469). Briefly: Human pregnane X receptor (PXR) small molecule agonists, qHTS assay (AID 1346982). Note: nearly all actives have a fitted effect of over 35% in size. Note: potency is the fitted concentration of half-maximal effect. In a few lines:
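PXR-Luc HepG2 cells (CYP3A4 promoter-driven luciferase) were seeded in medium with 5% charcoal-stripped FBS, left 5 hr at 37 C, then exposed to compounds in DMSO for 24 hr. Luminescence was read after ONE-Glo addition.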

Assay [2] deals with Nuclear receptor subfamily 1 group I member 2 (Rattus norvegicus) (UniProt Q9R1A7). Kind of assay: Rat pregnane X receptor (rPXR) activation by small molecules, qHTS assay (AID 1346983). Note: nearly all actives have a fitted effect of over 20% in size. Particulars: rPXR luciferase reporter cells, One-Glo luminescence, 24 h; hits give high values. In a few lines: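 Cell-based rPXR luciferase reporter assay, 2,000 cells per well, rested 5hr at 37 C before compound addition in DMSO, then 24 hr at 37 C. One-Glo reagent was added and luminescence read after 30 min at room temperature.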
Nuclear receptor subfamily 1 group I member 2 (Rattus norvegicus), sequence (Q9R1A7 whole entry, looked up): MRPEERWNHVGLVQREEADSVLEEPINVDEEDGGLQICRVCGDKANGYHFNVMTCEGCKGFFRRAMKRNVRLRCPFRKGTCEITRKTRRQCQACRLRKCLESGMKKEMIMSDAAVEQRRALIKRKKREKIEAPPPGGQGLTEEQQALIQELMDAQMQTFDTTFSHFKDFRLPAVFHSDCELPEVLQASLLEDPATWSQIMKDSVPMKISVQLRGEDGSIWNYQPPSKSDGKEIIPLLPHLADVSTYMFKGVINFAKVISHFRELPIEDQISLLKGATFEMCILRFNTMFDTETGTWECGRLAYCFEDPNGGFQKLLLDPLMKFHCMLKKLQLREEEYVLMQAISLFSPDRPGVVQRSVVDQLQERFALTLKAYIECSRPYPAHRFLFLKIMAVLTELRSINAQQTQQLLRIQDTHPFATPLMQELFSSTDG

Assay [3] addresses Nuclear receptor subfamily 1 group I member 2 (Homo sapiens) (UniProt O75469). Briefly: CYP3A4 induction through human pregnane X receptor (PXR) by small molecules, qHTS assay (AID 1346984). Note: nearly all actives have a fitted effect of over 40% in size. Note: potency is the fitted concentration of half-maximal effect. Put shortly:
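DPX-2 cells (HepG2 co-transfected with PXR and CYP3A4 promoter-luciferase) treated with compounds 24 h at 37C; luciferin-IPA CYP3A4 substrate 3uM final added for 3 h, then One-Glo; luminescence read. qHTS format.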

Assay [4] shares this target. Kind of assay: Human pregnane X receptor (PXR) activation by small molecules, qHTS assay (AID 1346985). Note: nearly all actives have a fitted effect of over 40% in size. Note: potency is the fitted concentration of half-maximal effect. In a few lines:
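DPX-2 cells (HepG2 co-transfected with a PXR response element and a CYP3A4-promoter luciferase construct) were seeded at 2,000 per well, rested 5 hr at 37C, then exposed to DMSO-dissolved compounds for 24 hr. Activation was read as luciferase luminescence.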

In assay [5] the target is Cytochrome P450 2D6 (Homo sapiens) (UniProt P10635). Kind of assay: Cytochrome P450 Family 2 Subfamily D Member 6 (CYP2D6) small molecule antagonists: luciferase reporter qHTS assay (AID 1671196). For activity change, negative = inhibition: series mostly up to about 120 µM. Note: nearly all actives have a fitted effect of over 50% in size. Note: potency is the fitted concentration of half-maximal effect. In a few lines: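 CYP2D6 enzyme–substrate mix was held with compound for 10 min at room temperature, then NADPH regeneration solution was added and the reaction ran 1 h at room temperature. Luciferin product was detected by luminescence after 20 min with detection reagent.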
Cytochrome P450 2D6 (Homo sapiens), sequence (P10635 whole entry, looked up): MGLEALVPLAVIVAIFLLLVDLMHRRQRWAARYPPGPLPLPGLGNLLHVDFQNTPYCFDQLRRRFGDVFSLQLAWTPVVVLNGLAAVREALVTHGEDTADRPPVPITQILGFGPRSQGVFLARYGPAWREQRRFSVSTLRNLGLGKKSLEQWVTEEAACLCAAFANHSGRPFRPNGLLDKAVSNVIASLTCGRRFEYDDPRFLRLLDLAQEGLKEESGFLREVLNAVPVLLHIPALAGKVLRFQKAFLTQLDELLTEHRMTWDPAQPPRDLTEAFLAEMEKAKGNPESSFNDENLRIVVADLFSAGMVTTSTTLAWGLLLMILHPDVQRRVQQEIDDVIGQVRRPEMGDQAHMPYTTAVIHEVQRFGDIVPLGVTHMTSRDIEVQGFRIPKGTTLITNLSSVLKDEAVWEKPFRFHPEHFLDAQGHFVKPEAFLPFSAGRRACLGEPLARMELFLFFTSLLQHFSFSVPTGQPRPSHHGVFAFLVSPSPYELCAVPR

In assay [6] the target is Cytochrome P450 2C19 (Homo sapiens) (UniProt P33261). Kind of assay: Cytochrome P450 Family 2 Subfamily C Member 19 (CYP2C19) small molecule antagonists: luciferase reporter qHTS assay (AID 1671197). For activity change, negative = inhibition: series mostly up to about 120 µM. Note: nearly all actives have a fitted effect of over 65% in size. Note: potency is the fitted concentration of half-maximal effect. Put shortly: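 Relative luminescence units recorded 20 min after the detection reagent stopped a 1 h, 37C CYP2C19 reaction on proluciferin substrate, which was started by NADPH regeneration following 10 min room-temperature compound preincubation; ketoconazole positive control.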
Cytochrome P450 2C19 (Homo sapiens), sequence (P33261 whole entry, looked up): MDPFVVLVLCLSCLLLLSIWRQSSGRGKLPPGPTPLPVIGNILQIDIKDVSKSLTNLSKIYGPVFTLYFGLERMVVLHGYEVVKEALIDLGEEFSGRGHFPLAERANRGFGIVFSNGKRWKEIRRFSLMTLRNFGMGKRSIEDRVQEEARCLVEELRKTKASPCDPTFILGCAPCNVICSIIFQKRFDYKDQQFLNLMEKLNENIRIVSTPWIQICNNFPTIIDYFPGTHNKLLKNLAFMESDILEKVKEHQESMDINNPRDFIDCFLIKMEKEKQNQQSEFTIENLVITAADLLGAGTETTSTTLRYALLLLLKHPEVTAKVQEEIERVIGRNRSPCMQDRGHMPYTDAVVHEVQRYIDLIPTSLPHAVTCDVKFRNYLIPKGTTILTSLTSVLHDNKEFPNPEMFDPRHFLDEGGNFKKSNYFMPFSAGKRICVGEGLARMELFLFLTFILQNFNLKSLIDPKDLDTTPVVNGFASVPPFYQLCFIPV

Assay [7] addresses Cytochrome P450 2C9 (Homo sapiens) (UniProt P11712). Briefly: Cytochrome P450 Family 2 Subfamily C Member 9 (CYP2C9) small molecule antagonists: luciferase reporter qHTS assay (AID 1671198). For activity change, negative = inhibition: series mostly up to about 120 µM. Note: nearly all actives have a fitted effect of over 50% in size. Note: potency is the fitted concentration of half-maximal effect. In a few lines: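 CYP2C9 activity was measured with a P450-Glo proluciferin substrate. Enzyme–substrate mix was held with compound for 10 min at room temperature, then NADPH regeneration solution was added for 1 h at 37C. Luciferin product was read as luminescence.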

For assay [8], the target named is Cytochrome P450 1A2 (Homo sapiens) (UniProt P05177). Kind of assay: Cytochrome P450 Family 1 Subfamily A Member 2 (CYP1A2) small molecule antagonists: luciferase reporter qHTS assay (AID 1671199). For activity change, negative = inhibition: series mostly up to about 120 µM. Note: nearly all actives have a fitted effect of over 50% in size. Note: potency is the fitted concentration of half-maximal effect. In a few lines:
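Human CYP1A2 activity measured with a P450-Glo proluciferin substrate; compounds in DMSO preincubated 10 min at room temperature with enzyme-substrate mix, then NADPH regeneration system added for 1 h. Luciferin detection reagent, 20 min, luminescence read.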

Assay [9] has as its target Voltage-gated inwardly rectifying potassium channel KCNH2 (Homo sapiens) (UniProt Q12809). Briefly: Human Ether-a-go-go-Related Gene (hERG) channel small molecule antagonists: fluorescence cell-based qHTS assay (AID 1671200).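 Note: hERG-expressing U2OS cells given a thallium stimulus after FluxOR II dye loading; series mostly up to about 77 µM; nearly all actives have a fitted effect of over 50% in size.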 In a few lines: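 First, 1000 cells per well are seeded and cultured overnight at 37 C. Next, FluxOR II dye is loaded for 1 h at room temperature, protected from light. After 10 more minutes, stimulus is added and fluorescence is read.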

Assay [10] has as its target Cytochrome P450 3A4 (Homo sapiens) (UniProt P08684). Kind of assay: Cytochrome P450 Family 3 Subfamily A Member 4 (CYP3A4) small molecule antagonists: luciferase reporter qHTS assay (AID 1671201). For activity change, negative = inhibition: series mostly up to about 120 µM. Note: nearly all actives have a fitted effect of over 50% in size. Note: potency is the fitted concentration of half-maximal effect. In a few lines:
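Enzyme and proluciferin substrate are mixed with test chemicals for 10 min, then NADPH regeneration system drives turnover for 1 h at room temperature. A detection reagent halts the reaction; luminescence after 20 min gives relative activity.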
% is set by controls: 0 for no effect and ±100 for the full control effect.

Cytochrome P450 1A2 (Homo sapiens), sequence (P05177 whole entry, looked up): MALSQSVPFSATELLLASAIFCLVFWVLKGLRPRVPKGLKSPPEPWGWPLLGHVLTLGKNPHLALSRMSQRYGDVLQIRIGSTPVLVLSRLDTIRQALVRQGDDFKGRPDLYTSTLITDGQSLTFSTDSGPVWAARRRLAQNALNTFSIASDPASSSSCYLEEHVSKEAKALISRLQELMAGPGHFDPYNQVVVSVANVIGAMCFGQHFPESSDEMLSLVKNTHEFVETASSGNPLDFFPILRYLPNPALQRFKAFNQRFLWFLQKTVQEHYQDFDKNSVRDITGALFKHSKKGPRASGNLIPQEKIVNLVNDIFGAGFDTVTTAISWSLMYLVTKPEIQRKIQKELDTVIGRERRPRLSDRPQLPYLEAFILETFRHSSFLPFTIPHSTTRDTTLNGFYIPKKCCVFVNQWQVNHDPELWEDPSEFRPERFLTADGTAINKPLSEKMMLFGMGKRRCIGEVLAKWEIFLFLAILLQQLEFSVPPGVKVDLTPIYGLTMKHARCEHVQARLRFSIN
Voltage-gated inwardly rectifying potassium channel KCNH2 (Homo sapiens), sequence (Q12809 whole entry, looked up): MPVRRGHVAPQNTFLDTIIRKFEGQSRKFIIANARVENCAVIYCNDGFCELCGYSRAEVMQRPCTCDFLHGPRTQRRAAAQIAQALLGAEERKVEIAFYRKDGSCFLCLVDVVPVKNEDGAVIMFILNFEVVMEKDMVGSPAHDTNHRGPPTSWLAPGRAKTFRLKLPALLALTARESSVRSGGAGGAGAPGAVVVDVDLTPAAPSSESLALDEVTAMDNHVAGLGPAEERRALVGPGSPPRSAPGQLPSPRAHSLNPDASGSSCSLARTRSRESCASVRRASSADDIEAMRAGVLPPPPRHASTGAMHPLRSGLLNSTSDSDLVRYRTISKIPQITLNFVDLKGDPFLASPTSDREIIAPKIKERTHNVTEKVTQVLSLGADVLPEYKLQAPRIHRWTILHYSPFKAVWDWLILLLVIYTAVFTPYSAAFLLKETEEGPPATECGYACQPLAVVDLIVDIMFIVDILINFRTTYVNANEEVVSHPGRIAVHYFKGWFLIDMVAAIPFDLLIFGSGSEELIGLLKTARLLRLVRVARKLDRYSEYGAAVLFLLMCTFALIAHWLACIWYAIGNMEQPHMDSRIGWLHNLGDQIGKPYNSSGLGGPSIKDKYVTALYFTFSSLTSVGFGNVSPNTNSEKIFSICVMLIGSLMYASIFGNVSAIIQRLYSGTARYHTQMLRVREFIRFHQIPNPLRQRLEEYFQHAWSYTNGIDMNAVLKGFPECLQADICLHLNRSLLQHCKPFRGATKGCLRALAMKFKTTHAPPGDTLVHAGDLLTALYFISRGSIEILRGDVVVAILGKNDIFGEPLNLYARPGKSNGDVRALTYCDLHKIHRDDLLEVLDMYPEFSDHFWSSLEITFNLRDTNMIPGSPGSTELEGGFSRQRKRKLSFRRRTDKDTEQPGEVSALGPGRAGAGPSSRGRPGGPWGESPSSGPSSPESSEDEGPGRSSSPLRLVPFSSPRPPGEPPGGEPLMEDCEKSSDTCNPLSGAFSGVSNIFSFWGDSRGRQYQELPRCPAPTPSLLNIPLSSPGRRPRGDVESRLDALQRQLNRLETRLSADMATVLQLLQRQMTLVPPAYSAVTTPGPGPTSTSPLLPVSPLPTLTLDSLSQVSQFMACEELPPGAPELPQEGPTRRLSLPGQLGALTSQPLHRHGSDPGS
Nuclear receptor subfamily 1 group I member 2 (Homo sapiens), sequence (O75469 whole entry, looked up): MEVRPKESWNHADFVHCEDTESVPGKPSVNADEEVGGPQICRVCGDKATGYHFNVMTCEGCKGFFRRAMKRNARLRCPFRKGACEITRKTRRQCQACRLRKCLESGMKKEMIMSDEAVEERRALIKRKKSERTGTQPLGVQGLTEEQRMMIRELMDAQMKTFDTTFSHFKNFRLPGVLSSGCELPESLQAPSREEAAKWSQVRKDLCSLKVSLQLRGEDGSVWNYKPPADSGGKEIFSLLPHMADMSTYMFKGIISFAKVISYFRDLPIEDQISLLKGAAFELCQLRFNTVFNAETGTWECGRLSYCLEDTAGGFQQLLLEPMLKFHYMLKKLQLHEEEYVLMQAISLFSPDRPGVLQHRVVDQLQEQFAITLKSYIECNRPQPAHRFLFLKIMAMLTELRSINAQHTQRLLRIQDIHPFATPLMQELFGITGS
Cytochrome P450 2C9 (Homo sapiens), sequence (P11712 whole entry, looked up): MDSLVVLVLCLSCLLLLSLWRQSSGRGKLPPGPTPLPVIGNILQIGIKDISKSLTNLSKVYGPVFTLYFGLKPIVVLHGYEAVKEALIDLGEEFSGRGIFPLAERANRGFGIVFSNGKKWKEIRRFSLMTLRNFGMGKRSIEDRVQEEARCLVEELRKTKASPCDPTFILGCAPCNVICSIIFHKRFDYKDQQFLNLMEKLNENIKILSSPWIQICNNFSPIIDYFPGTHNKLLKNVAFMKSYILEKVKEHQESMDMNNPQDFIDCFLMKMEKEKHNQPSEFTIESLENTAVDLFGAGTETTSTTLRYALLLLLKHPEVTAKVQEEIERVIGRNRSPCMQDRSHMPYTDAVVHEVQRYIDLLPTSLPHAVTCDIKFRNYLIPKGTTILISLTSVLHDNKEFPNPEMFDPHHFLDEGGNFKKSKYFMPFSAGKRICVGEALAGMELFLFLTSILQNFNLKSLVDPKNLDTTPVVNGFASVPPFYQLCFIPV
Cytochrome P450 3A4 (Homo sapiens), sequence (P08684 whole entry, looked up): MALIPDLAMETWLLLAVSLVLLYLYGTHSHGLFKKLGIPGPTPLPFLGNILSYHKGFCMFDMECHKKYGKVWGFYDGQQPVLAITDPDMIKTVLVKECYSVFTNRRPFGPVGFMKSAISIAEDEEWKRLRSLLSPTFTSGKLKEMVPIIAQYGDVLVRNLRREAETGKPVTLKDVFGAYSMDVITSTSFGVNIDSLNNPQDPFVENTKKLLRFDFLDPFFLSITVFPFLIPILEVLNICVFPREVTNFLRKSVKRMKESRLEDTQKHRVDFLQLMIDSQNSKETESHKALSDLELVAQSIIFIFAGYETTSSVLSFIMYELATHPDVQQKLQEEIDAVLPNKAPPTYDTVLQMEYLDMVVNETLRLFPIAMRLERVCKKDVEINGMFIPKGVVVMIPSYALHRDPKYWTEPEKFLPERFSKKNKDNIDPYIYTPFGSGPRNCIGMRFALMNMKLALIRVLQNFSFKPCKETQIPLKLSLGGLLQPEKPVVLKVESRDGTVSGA

`Cn1nnc2c(C(N)=O)ncn2c1=O`: the Potency result in assay [1], in assay [3], in assay [4], in [5], in assay [6] and in [7] was “inactive” each time. For the same molecule, the Potency result in [8], in assay [9] and in assay [10] was “inactive” throughout. For the same molecule, the max activation in assay [2] was -4.63%.

On to `NC(=O)[C@@H]1CSSCCC(=O)N[C@@H](CCCCN=C(N)N)C(=O)NCC(=O)N[C@@H](CC(=O)O)C(=O)N[C@@H](Cc2c[nH]c3ccccc23)C(=O)N2CCC[C@H]2C(=O)N1` ([Mpa][hArg]GDWPC-NH2; disulfide 1-7), for which the Potency entry in assay [1], in assay [3], in assay [4], in assay [5], in assay [6] and in assay [7] was “inactive” in each case. Further, the Potency result in assay [9] and in assay [10] was “inactive” in each case. For the same molecule, the max activation in assay [2] was -0.95%.

Turning to `c1ccc2c(CC3=NCCN3)cccc2c1`, the Potency result in assay [1], in [3], in [4], in [6], in assay [9] and in assay [10] was “inactive” in each case. For the same molecule, the max activation in assay [2] is 14.1%. For the same molecule, the Potency in assay [5] is 9.77 µM (active).

On to `CN(C)CC/C=C1/c2ccccc2COc2ccc(CC(=O)O)cc21`, for which the Potency entry in assay [1], in assay [3], in assay [4], in assay [5], in assay [6] and in [7] was “inactive” each time. In addition, the Potency result in [8], in assay [9] and in assay [10] was “inactive” in each case. For the same molecule, the max activation in [2] was -3.17%.

In the case of `CC(=O)Nc1ccc(OC(=O)c2ccccc2OC(C)=O)cc1`, the Potency result in assay [1], in [3], in [4], in assay [6], in [7] and in assay [9] was “inactive” throughout. Moreover, the max activation in [2] is 1.26%.

`N#CCC(=O)NN`: the Potency entry in assay [1], in assay [3], in [4], in assay [5], in assay [7] and in assay [8] was “inactive” each time. Also, the Potency result in [9] and in assay [10] was “inactive” throughout. In assay [2], the max activation was -4.95%.

For `NCc1ccc(S(N)(=O)=O)cc1`, the Potency entry in assay [1], in assay [3], in [4], in assay [5], in assay [8] and in assay [9] was “inactive” in each case. Further, the Potency entry in [10] is “inactive”. Moreover, the max activation in assay [2] was -0.0614%.

Regarding `Cn1c(=O)c2[nH]c(Br)nc2n(C)c1=O`, the Potency result in assay [1], in [3], in [4], in [5], in assay [6] and in [9] was “inactive” in each case. Besides, the max activation in assay [2] was -2.17%. The Potency in assay [8] is 24.5 µM (active).

Turning to `CN(C)CCCO[C@@H]1[C@H]2OC(C)(C)O[C@H]2O[C@@H]1C(O)CO` (some centres not stated), the Potency result in assay [1], in [3], in assay [4], in assay [5], in assay [6] and in [7] was “inactive” throughout. The Potency result in assay [8], in [9] and in assay [10] was “inactive” throughout. Also, the max activation in assay [2] is -3.96%.

`COc1cc2c(cc1OC)C(=O)C(CC1CCN(Cc3ccccc3)CC1)C2` (configuration not stated): the Potency result in assay [1] was “inactive”. In addition, the max activation in assay [2] was -1.76%.

As to `CCC[C@@H]1C[C@@H](C(=O)N[C@@H]([C@H]2O[C@H](SC)[C@H](O)[C@@H](O)[C@H]2O)[C@@H](C)O)N(C)C1`, the Potency result in assay [1], in assay [3], in assay [4], in assay [5], in [6] and in assay [7] was “inactive” throughout. Besides, the Potency result in [9] and in assay [10] was “inactive” each time. Moreover, the max activation in assay [2] was 0.287%.

For the molecule `Cc1c(NC(=O)c2cccnc2)c(=O)n(-c2ccccc2)n1C`, the Potency result in assay [1], in [3], in assay [4], in assay [5], in [7] and in assay [8] was “inactive” in each case. For the same molecule, the Potency entry in assay [9] and in [10] was “inactive” each time. In addition, the max activation in [2] was -1.68%.

Consider `O=S(=O)(O)c1ccc2c(N=Nc3ccc(S(=O)(=O)O)c4ccccc34)c(O)c(S(=O)(=O)O)cc2c1`, for which, in assay [1], the activation was 1.28% [at 8.39 µM]. Moreover, in assay [2], the max activation was -9.86%. Further, the Potency entry in assay [3] and in assay [4] was “inactive” in each case. For the same molecule, the activity change, negative = inhibition in [5] was -11.1% [at 10.5 µM]; in [6], -14.2% [at 10.5 µM]; in assay [7] it was -3.9% [at 10.5 µM]; in [9] it was 1.92% [at 6.97 µM]; in assay [10], 1.51% [at 10.5 µM].

With `C=CCN1C[C@H](C(=O)N(CCCN(C)C)C(=O)NCC)C[C@@H]2c3cccc4[nH]cc(c34)C[C@H]21`, the Potency was 29.8 µM (active) in assay [1]; 12.6 µM (active) in assay [3]; 15.8 µM (active) in [4]; 2.45 µM (active) in [5]; 0.977 µM (active) in assay [10]. Besides, the max activation in assay [2] is -1.45%. Besides, in assay [6], the Potency entry is “inactive”.

As for `CC1CCc2c(N3CCC(O)CC3)c(F)cc3c(=O)c(C(=O)O)cn1c23` (configuration not stated), the Potency result in assay [1], in [3], in assay [4], in assay [5] and in assay [9] was “inactive” in each case. Further, the max activation in assay [2] was -2.67%.

For `CC(C)Cn1cnc2c1c(=O)n(C)c(=O)n2C`, the Potency entry in assay [1], in assay [3], in assay [4], in assay [5], in assay [6] and in [7] was “inactive” in each case. For the same molecule, the Potency entry in [9] and in assay [10] was “inactive” throughout. Also, the max activation in [2] is 0.329%. Moreover, the Potency in assay [8] was 15.5 µM (active).

As to `CC(C)=CCC[C@@](C)(O)[C@H]1CC=C(C)CC1`, the Potency was 29.8 µM (active) in [1], 8.71 µM (active) in assay [6] and 17.4 µM (active) in assay [7]. In addition, the max activation in assay [2] was 1.39%. In addition, the Potency entry in assay [3], in [4], in assay [5] and in assay [9] was “inactive” throughout.

Regarding `CN1C[C@@H]2C[C@H]1CN2c1cc2c(cc1F)c(=O)c(C(=O)O)cn2C1CC1`, in [1], the activation was -18.6% [at 19 µM]. In addition, the max activation in [2] was -1.05%. For the same molecule, the Potency result in assay [3] and in assay [4] was “inactive” each time. For the same molecule, the activity change, negative = inhibition was 4.43% [at 23.6 µM] in assay [5]; 35.3% [at 23.6 µM] in assay [6]; 8.53% [at 23.6 µM] in assay [7]; -8.84% [at 23.6 µM] in assay [8]; 0.182% [at 15.8 µM] in assay [9].

Take `C#CCN[C@@H]1CCc2ccccc21`: the Potency result in [1], in [3], in assay [4], in [6], in assay [7] and in assay [9] was “inactive” in each case. Also, the Potency result in assay [10] was “inactive”. Also, in [2], the max activation was -3.04%. In addition, the Potency in assay [5] is 27.5 µM (active); in assay [8] it was 5.12 µM (active).

`CC(C)NCC(O)c1ccc2ccccc2c1` (configuration not stated): the Potency entry in assay [1], in [3], in [4], in [6], in assay [7] and in assay [9] was “inactive” in each case. Also, the Potency result in [10] was “inactive”. The max activation in assay [2] is -0.315%. The Potency in assay [5] was 2.19 µM (active).

In the case of `O=NN(CCCl)C(=O)NC1CCCCC1`, the Potency entry in assay [1], in assay [3], in [4], in [5], in assay [6] and in assay [7] was “inactive” in each case. Further, the Potency result in assay [8], in assay [9] and in [10] was “inactive” in each case. Moreover, in [2], the max activation was -2.8%.

Regarding `O=C(CN1CCNCC1)NC1CCCCC1`, the Potency entry in assay [1], in assay [3], in [4], in [5], in [6] and in assay [7] was “inactive” each time. In addition, the Potency entry in assay [8], in [9] and in assay [10] was “inactive” in each case. The max activation in assay [2] is -3.24%.
